Rab9 promoter act = Rab9 promoter activation. Huh7 Rab9 promoter-luciferase reporter, luminescence, 24 h. Potency, µM (series often up to 9.22 µM), most hits filed as activators. actives 2.8% (n = 320,000). AID 485297; note: nearly all actives have a fitted effect of over 60% in size
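Cells were plated at 1500 per well in reduced-serum medium with 10% FBS and left 2 h. Compound in DMSO was then added for 24 h at 37 °C. Reporter signal was read by luminescence after 10 min with luciferase detection reagent.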
ELG1 repair inh = inhibitors of ELG1-dependent DNA repair in HEK293T cells. HEK293T ELG1-luciferase reporter, luminescence, 16 h; DNA damage induced by 5-fluorouridine. Potency, µM (titrated, usually from 46.1 µM), hits mostly inhibitors. actives 2.3% (n = 330,000); note: nearly all actives have a fitted effect of over 55% in size
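Reporter activity after DNA damage by 5-fluorouridine is monitored. Compound-treated cells incubate 16 hr at 37 °C, then ONE-Glo is added for 30 min before luminescence reading.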
FLuc counter = counter-screen for miR-21 project: firefly luciferase inhibitors or activators | purified FLuc, Km substrates, luminescence inhibition | P08659 | actives 6.9% (n = 360,000) | Potency, µM (doses to about 57.5 µM), most hits filed as inhibitors | AID 588342; note: nearly all actives have a fitted effect of over 55% in size
Target sequence (P08659 whole entry, looked up): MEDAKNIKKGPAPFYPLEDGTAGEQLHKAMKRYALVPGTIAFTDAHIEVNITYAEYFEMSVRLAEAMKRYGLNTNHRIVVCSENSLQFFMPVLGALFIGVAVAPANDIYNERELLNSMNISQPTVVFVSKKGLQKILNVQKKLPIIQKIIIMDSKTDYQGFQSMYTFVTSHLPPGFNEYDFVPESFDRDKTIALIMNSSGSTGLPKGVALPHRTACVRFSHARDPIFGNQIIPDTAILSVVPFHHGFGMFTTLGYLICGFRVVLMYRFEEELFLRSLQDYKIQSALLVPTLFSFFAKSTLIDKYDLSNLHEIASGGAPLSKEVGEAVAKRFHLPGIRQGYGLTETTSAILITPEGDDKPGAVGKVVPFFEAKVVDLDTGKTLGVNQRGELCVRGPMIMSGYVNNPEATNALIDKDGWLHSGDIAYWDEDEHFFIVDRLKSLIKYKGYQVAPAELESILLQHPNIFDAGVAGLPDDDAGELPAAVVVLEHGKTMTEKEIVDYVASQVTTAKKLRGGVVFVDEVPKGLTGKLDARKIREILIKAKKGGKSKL
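Purified P. pyralis luciferase, 10 nM final, with Km-level 10 uM D-luciferin and 10 uM ATP in 50 mM Tris acetate pH 7.5, 10 mM Mg acetate, 0.01% Tween-20, 0.05% BSA; 6-point qHTS titration about 60 µM downward; luminescence read.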
SMN2 splice enh = increases expression of the SMN2 splice variant; HEK293 SMN2-luciferase splicing reporter, luminescence, 30-36 h; Potency, µM (series often up to 46.1 µM), usual class: activators; actives 2.8% (n = 210,000); note: nearly all actives have a fitted effect of over 55% in size
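qHTS luciferase splicing reporter: luminescence rises when SMN2 exon 7 is included in transfected HEK293 cells. Compound exposure lasted 30-36 h at 37C, with 4.5 mM final sodium butyrate as control, followed by a ONE-Glo read.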
ELG1 genotoxic = inducers of genotoxicity in HEK293T ELG1-luciferase cells. actives 1.3% (n = 330,000). Potency, µM (series often up to 46 µM), hits mostly activators. HEK293T ELG1-luciferase reporter, luminescence, 16 h; note: nearly all actives have a fitted effect of over 60% in size
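Luminescence read-out: rising ELG1-luciferase signal, reflecting elevated ELG1 protein under genetic stress, flags genotoxic compounds. Cells were treated for 16 hr at 37 °C before ONE-Glo detection.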
NPC1 promoter act = activates the NPC1 promoter; Huh7 NPC1 promoter luciferase reporter, 24 h; Potency, µM (titrated, usually from 9.22 µM), hits mostly activators; actives 2.4% (n = 320,000); AID 485313; note: nearly all actives have a fitted effect of over 60% in size
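Readout is luciferase luminescence, reflecting NPC1 promoter activation in stably transfected Huh7 cells after 24 h compound exposure at 37 °C in reduced-serum medium with 10% FBS.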
A number is an active result; [ ] = remark or other dose. Hits are enriched below; roughly 9.3% of the tested compounds scored in any of these assays. Calls come from the whole dose curve; as a rule, active = well fitted curve in the direction sought with a large enough effect; inconclusive = small, poorly fitted or top-dose-only effect, or another doubt; inactive = no such curve, though single readings can be large; an effect the other way counts as inactive or inconclusive.

C/C(=N\NC(=O)c1ccccc1)c1ccccc1Br was read as Rab9 promoter act inconclusive, ELG1 repair inh inconclusive, FLuc counter 15.1µM, SMN2 splice enh inconclusive, ELG1 genotoxic inconclusive and NPC1 promoter act inconclusive.
For CC(=O)Nc1ccc(C(=O)N/N=C/c2ccc(F)cc2)cc1 the results were Rab9 promoter act inactive, ELG1 repair inh inactive, FLuc counter inactive, SMN2 splice enh inactive, ELG1 genotoxic inactive and NPC1 promoter act inactive.
Screening Cc1ccccc1Nc1nc2ccccc2s1 returned Rab9 promoter act 2.5µM, ELG1 repair inh inconclusive, FLuc counter 4.8µM, SMN2 splice enh 11µM, ELG1 genotoxic inconclusive and NPC1 promoter act 3.5µM.
Screening O=C(Cc1ccccc1)N[C@@H](Cc1ccc(O)cc1)C(=O)O returned Rab9 promoter act inactive, ELG1 repair inh inactive, FLuc counter inactive, ELG1 genotoxic inactive and NPC1 promoter act inactive.
CCOc1ccc(C(=O)/C=C/Nc2ccc(S(=O)(=O)Nc3onc(C)c3C)cc2)cc1 was read as Rab9 promoter act inactive, ELG1 repair inh inconclusive, FLuc counter 15.1µM, SMN2 splice enh inconclusive, ELG1 genotoxic inconclusive and NPC1 promoter act inactive.
For O=C(COC(=O)c1cccc(Br)c1)NCCc1ccccc1 the results were Rab9 promoter act inactive, ELG1 repair inh inactive, FLuc counter inactive, SMN2 splice enh inactive, ELG1 genotoxic inactive and NPC1 promoter act inactive.
Screening CCN(CC(=O)Nc1ccc2c(c1)OCCO2)C(=O)/C=C/c1ccc(OC)c(OC)c1 returned Rab9 promoter act inactive, ELG1 repair inh inactive, FLuc counter inactive, ELG1 genotoxic inactive and NPC1 promoter act inactive.
Screening CC1CCCCN1C(=O)c1ccc2c(c1)N(Cc1ccc(Cl)cc1)C(=O)c1ccccc1S2=O (stereo unspecified) returned FLuc counter inactive and SMN2 splice enh inactive.
Screening Cn1nc(-c2ccccc2)nc1-c1ccccc1 returned Rab9 promoter act inconclusive, ELG1 repair inh inconclusive, FLuc counter 21µM, ELG1 genotoxic inactive and NPC1 promoter act inconclusive.
`Cc1ccccc1-c1cn(-c2ccccc2)c(=S)[nH]1` gave Rab9 promoter act inactive, ELG1 repair inh inactive, FLuc counter inactive, ELG1 genotoxic inactive and NPC1 promoter act inactive.
O=C(CSCc1ccccc1)N=Nc1c(O)[nH]c2ccccc12 was read as Rab9 promoter act inactive, ELG1 repair inh inconclusive, FLuc counter inactive, SMN2 splice enh inactive, ELG1 genotoxic inactive and NPC1 promoter act inactive.
For CCc1ccccc1NC(=O)CNC(=O)CNC(=O)c1cccs1 the results were Rab9 promoter act inactive, ELG1 repair inh inactive, FLuc counter inactive, ELG1 genotoxic inactive and NPC1 promoter act inactive.
For O=C(Nc1ccc(N2CCN(C(=O)c3cccs3)CC2)c(Cl)c1)c1ccco1 the results were Rab9 promoter act inactive, ELG1 repair inh 20.6µM, FLuc counter inconclusive, SMN2 splice enh inactive, ELG1 genotoxic inactive and NPC1 promoter act inactive.
For CCCCNC(=O)c1ccc(N2CCC3(CC2)OCCO3)c([N+](=O)[O-])c1 the results were Rab9 promoter act inactive, ELG1 repair inh inactive, FLuc counter inactive, SMN2 splice enh inactive, ELG1 genotoxic inactive and NPC1 promoter act inactive.
Screening CSc1ccc(CN(C)C(=O)c2cc(=O)c3ccccc3o2)cc1 returned Rab9 promoter act inactive, ELG1 repair inh inactive, FLuc counter inactive, ELG1 genotoxic inactive and NPC1 promoter act inactive.
Screening CNC(=O)C1(C)C=CCN1C(=O)c1ccccc1 (stereo unspecified) returned Rab9 promoter act inactive, ELG1 repair inh inactive, FLuc counter inactive, SMN2 splice enh inactive, ELG1 genotoxic inactive and NPC1 promoter act inactive.
Screening COc1ccc(N2CCN(c3nc4cc(C)ccc4cc3C=O)CC2)cc1 returned Rab9 promoter act inactive, ELG1 repair inh inactive, FLuc counter inactive, ELG1 genotoxic inactive and NPC1 promoter act inactive.
For CCOc1ccc(N2C(=O)/C(=C/c3ccccc3)N=C2SC)cc1 the results were Rab9 promoter act inconclusive, ELG1 repair inh inconclusive, FLuc counter inactive, SMN2 splice enh inactive, ELG1 genotoxic inconclusive and NPC1 promoter act 3.5µM.
O=C(Cc1ccc(Cl)cc1)N/N=C1\CCCc2ccccc21 was read as Rab9 promoter act inactive, ELG1 repair inh inactive, FLuc counter inactive, SMN2 splice enh inactive, ELG1 genotoxic inactive and NPC1 promoter act inactive.
